Most compounds without a hit are left out; they make up all but 4% or so of the library.
tim23-1 inh – tim23-1 yeast growth inhibition | S. cerevisiae tim23-1 growth, BacTiter-Glo luminescence, 24 h | inhibition, % at 20 µM | 1.3% of 330,000 active;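 active = growth inhibition of the mutant yeast at or above 50%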;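 note: temperature-sensitive mutant grown at 25 °C; plate controls were DMSO-treated mutant yeast for no effect and medium wells lacking yeast for full effect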
TIM10 inh – growth inhibitors of TIM10 yeast strain; S. cerevisiae TIM10 strain growth, BacTiter-Glo luminescence, 24 h; inhibition, % at 10 µM; 1.4% of 330,000 active;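 active = inhibition of 40% or more at the single tested concentration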;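 note: wild-type TIM10 isogenic control strain grown at permissive 25 °C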
tim10-1 inh – inhibits growth of tim10-1 mutant yeast | 2.2% of 330,000 active | inhibition, % at 20 µM | AID 463190 | S. cerevisiae tim10-1 ts strain growth, BacTiter-Glo, 24 h;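 active = inhibition of at least 40%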;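 note: mutant grown at 25 °C; 0% = DMSO wells with yeast and 100% = wells holding no yeast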
NALP1 yeast inh – inhibitors of NALP1 inflammasome in yeast. S. cerevisiae NALP1/ASC/caspase-1 growth, X-gal OD620, 72 h. inhibition, % at 10 µM. 0.61% of 280,000 active. AID 2071; in the data active = inhibition mostly above about 24%, no sharp cut-off; inactive = mostly below about 32%
NALP3 yeast inh – blocks the NALP3 inflammasome reconstituted in yeast | inhibition, % at 10 µM | Yeast reconstituted NLRP3/ASC/caspase-1, beta-gal luminescence, 24 h | AID 2825 | 0.39% of 330,000 active;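 active = inhibition of 50% or more; inactive = inhibition below 50%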;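 note: plate controls were induced DMSO wells for no effect and uninduced yeast grown without galactose for full effect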
tim10-1 conf – confirmation of tim10-1 mutant yeast growth inhibitors; shares compounds with tim10-1 inh; S. cerevisiae tim10-1 ts strain growth, BacTiter-Glo, 24 h; inhibition, % at 20 µM; 56% of 7,400 active;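 active = inhibition of yeast growth at or above a set limit in either of two repeat tests at 20 µM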;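 note: tim10-1 mutant grown at permissive 25 °C to find synthetic lethal compounds; 0% = DMSO yeast wells and 100% = medium wells without yeast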
* marks the source's active call; other numbers are inactive results; x = no result given.

SMILES | tim23-1 inh | TIM10 inh | tim10-1 inh | NALP1 yeast inh | NALP3 yeast inh | tim10-1 conf
Cc1cc(C(F)(F)F)n2nc(C(=O)O)c(Cl)c2n1 | -0.1 | 2.0 | -15.6 | -5.6 | 8.7 | x
O=C(Cn1cnc2ccccc2c1=O)c1ccc2ccccc2c1 | -4.9 | 7.7 | -1.3 | 16.4 | 37.3 | x
O=C(NCc1ccc(F)cc1)C1CCN(S(=O)(=O)c2cccc3nonc23)CC1 | -5.3 | -5.5 | -8.7 | -3.3 | -6.7 | x
CCn1c(CSc2nc3ccccc3s2)n[nH]c1=S | 32.7 | 32.6 | 41.6* | 2.6 | 17.9 | 31.7*
COC(=O)c1ccc(COC(=O)CCNS(=O)(=O)c2ccc(C)c(C)c2)cc1 | 29.1 | 16.1 | 18.8 | x | -0.4 | x
CCOc1ccc(C(=O)N2CCN(c3cccc(Cl)c3)CC2)cc1 | 35.4 | 4.3 | 13.9 | -6.0 | 7.6 | x
CCOC(=O)Cn1nc(C)c(NC(=O)c2ccc(Br)o2)c1C | -0.5 | -20.6 | -15.6 | 12.0 | 3.4 | x
Cc1ccc(Sc2nnc(Cc3ccccc3)c3ccccc23)cc1 | 33.5 | 24.3 | 40.7* | 47.6 | 22.4 | 26.9
Cc1ccc(S(=O)(=O)Nc2ccc(C(=O)OCC(=O)N(CCC#N)c3ccccc3)cc2)cc1C | 1.5 | -5.7 | 18.6 | 42.8 | 3.8 | x
Cc1sc(NC(=O)c2ccco2)c(C(c2ccc(F)cc2)N2CCN(C)CC2)c1C (centres undefined) | 17.7 | 35.4 | 56.3* | 3.4 | -0.6 | 30.4
Cc1ccc2[nH]c3c(c2c1)CN(C(=O)CN1c2ccc(F)cc2CCC1C)CC3 (centres undefined) | 41.0 | 29.0 | 42.7* | 2.6 | 23.6 | 37.6*
COc1ccc(C)cc1S(=O)(=O)n1nc(C)cc1C | 8.8 | -2.6 | 12.7 | 15.3 | -17.7 | x
CC(=O)Nc1ccc2nc3c(=O)n(C)c(=O)n(C)c3nc2c1 | 1.9 | 10.2 | 10.7 | 5.7 | 7.7 | x
CCS(=O)(=O)c1ncc(Cl)c(C(=O)Nc2ccc(S(=O)(=O)N3CCC(C)CC3)cc2)n1 | 40.3 | -14.2 | 41.6* | 7.6 | -0.7 | -34.5
CC(C)NS(=O)(=O)c1ccc(Oc2ncc(C(F)(F)F)cc2Cl)cc1 | 19.7 | 8.2 | 48.8* | 26.1 | 8.5 | 25.6
O=C(Nc1cccc(Cl)c1)N1N=CCC1c1ccccc1 (centres undefined) | 39.2 | 25.5 | 48.2* | x | 14.7 | 47.4*
O=C(O)c1ccc([N+](=O)[O-])c(CS(=O)(=O)c2ccccc2)c1 | 26.2 | 8.3 | -7.4 | 15.5 | 3.3 | x
CN1CCN(c2ccccc2NC(=O)c2ccc(-c3ccc(Cl)c(Cl)c3)o2)CC1 | 23.7 | 38.3 | 54.9* | -0.1 | 30.4 | 37.5*
O=C(Nc1nnc(-c2ccccn2)o1)c1ccc(Br)cc1 | 29.4 | 14.3 | 46.1* | 9.9 | 14.1 | 28.6
c1ccc(CNc2nc(-c3ccccn3)nc3ccccc23)cc1 | -14.8 | 27.9 | 11.6 | 24.9 | 47.8 | x
Cc1ccc(C(=O)NCCC2=CCCCC2)cc1S(=O)(=O)N1CCCCC1 | 38.9 | 6.3 | 41.0* | x | 4.9 | 26.5
CCOc1cc(/C=N\Nc2nc(Nc3ccccc3)nc(N3CCOCC3)n2)ccc1OC(=O)c1ccco1 | 19.7 | 27.5 | 42.3* | 3.7 | 4.5 | 26.9
O=C(NN1CCOCC1)c1ccc(Br)cc1 | 9.8 | 7.6 | 42.3* | x | 17.7 | -6.2
Cc1cccc(NC(=S)NCCSc2ccc(Cl)cc2)c1 | 27.9 | 35.0 | 45.4* | 9.3 | 16.5 | 25.6
O=C(O)C(NC(=O)c1ccccc1)=C(Cl)Cl | 6.6 | 1.3 | 11.8 | x | 3.8 | x
C=CCNC(=O)COc1ccc(Br)cc1Cl | -5.5 | -6.7 | -3.0 | -9.7 | 27.1 | x
Cc1ccc2c(c1)N(CC(=O)NC1CCC(C)CC1)C(=O)c1cccnc1O2 (centres undefined) | 27.5 | 0.9 | 11.1 | 10.3 | 5.0 | x
CC1(C)CC(=O)c2sc(NC(=O)CCS(=O)(=O)c3ccccc3)nc2C1 | 47.7 | 31.3 | 46.0* | 42.6 | 8.9 | 37.2*
O=C(COC(=O)c1cccc([N+](=O)[O-])c1)c1ccc2c(c1)OCO2 | 40.9 | 10.1 | 21.2 | x | 8.4 | x
Cc1ccc(S(=O)(=O)Nc2ccc(NC(=O)c3c(F)c(F)c(F)c(F)c3F)cc2)cc1 | -10.1 | -8.2 | -14.3 | 38.3 | -18.2 | x
